697 NFkB inh: inhibitors of the PMA/ionomycin-induced NF-kB reporter in 697 B cells | 697 B-cell NF-kB luciferase reporter, 16 h | inhibition, % at 4 µM | hit rate 0.33% among 330,000 | AID 435022; in the data active = inhibition above about 35%
Shn3 3UTR inh: reduces Shn3 3'UTR luciferase signal in osteoblasts | Clone20 osteoblast Shn3 3'UTR firefly luciferase, 24 h | hit rate 0.52% among 360,000 | inhibition, % at 12.5 µM;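 active = mean inhibition of at least 75% with every replicate also reaching 75%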;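 also: 0% = median of neutral control wells and 100% = pilot-screen positive control compound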
LMP1 NFkB inh: Epstein-Barr LMP1 NF-kappaB reporter inhibition; LMP1-induced NF-kappaB luciferase reporter cells, luminescence; hit rate 0.69% among 350,000; inhibition, % at 12.5 µM; in the data active = inhibition above about 41%;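 also: 0% = neutral control wells and 100% = reference inhibitor control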
TRPM1 prom inh: reduces MITF-dependent TRPM1 promoter luciferase signal; SK-MEL-5 TRPM1 promoter luciferase, 24 h; hit rate 0.83% among 330,000; inhibition, % at 12.5 µM; AID 488899;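 active = mean inhibition across replicates of 60% or more, whatever share of single replicates reaches that level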
Jurkat NFkB inh: lowers PMA/ionomycin-induced NF-kB signal in Jurkat cells; AID 435003; PMA/ionomycin-induced NF-kB luciferase reporter, luminescence; inhibition, % at 4 µM; hit rate 0.53% among 330,000; in the data active = inhibition above about 50%
Gli-Sufu block: blocks Gli-Sufu signaling in a luciferase reporter; Sufu-KO-LIGHT fibroblasts, Gli luciferase reporter luminescence; hit rate 0.74% among 340,000; inhibition, % at 5 µM;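 active = inhibition above about 55%, limit read from the data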;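 also: 0% = DMSO-treated cells and 100% = wells with medium but no cells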
Jurkat NFkB conf: lowers PMA/ionomycin-induced NF-kB signal in Jurkat cells. shares compounds with Jurkat NFkB inh. Jurkat NF-kB luciferase, 16 h. inhibition, % at 4 µM. hit rate 27% among 2,700;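 active = inhibition reaching about 45% at 4 µM in either replicate, limit read from the data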;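 also: plate controls were PMA/ionomycin stimulated DMSO wells for no effect and unstimulated DMSO wells for full effect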
* hit, by the source's call. A selection: hits, their analogues and other compounds. The true share with any hit is near 2.3%.

For COc1cc(NC(=O)c2cc(OC)c(OC)c(OC)c2)c(OC)cc1NC(=O)CN1CCCCC1 the results were 697 NFkB inh 1.4, Shn3 3UTR inh -4.7, LMP1 NFkB inh 0.6, TRPM1 prom inh -3.2, Jurkat NFkB inh -9.5 and Gli-Sufu block -4.0.
`COc1ccccc1NC(=O)CSc1nc2ccccc2c(=O)n1C` gave 697 NFkB inh -49.6, Shn3 3UTR inh 45.0, LMP1 NFkB inh 4.6, TRPM1 prom inh 0.5, Jurkat NFkB inh -6.0 and Gli-Sufu block 48.8.
Screening O=C(NCCc1ccccc1)c1ccc2c(c1)OCCO2 returned 697 NFkB inh 21.7, Shn3 3UTR inh 83.6, LMP1 NFkB inh 84.4*, TRPM1 prom inh 88.2*, Jurkat NFkB inh 54.2*, Gli-Sufu block 34.5 and Jurkat NFkB conf 69.6*.
`O=C(c1ccccc1)n1ccc(-c2cnc(-c3ccccc3)s2)n1` gave 697 NFkB inh -192.5, Shn3 3UTR inh -9.2, LMP1 NFkB inh 15.8, TRPM1 prom inh -35.5, Jurkat NFkB inh -180.4, Gli-Sufu block -3.0 and Jurkat NFkB conf -72.8.
For N=c1c(C(=O)NC2CCCCC2)cc2c(=O)n3ccccc3nc2n1CCc1ccccc1 the results were 697 NFkB inh 4.4, Shn3 3UTR inh 19.1, LMP1 NFkB inh 5.4, TRPM1 prom inh -14.8, Jurkat NFkB inh 58.2*, Gli-Sufu block 33.5 and Jurkat NFkB conf -51.0.
Cc1ccc(-n2c(Cc3cccc4ccccc34)n[nH]c2=S)c(C)c1 was read as 697 NFkB inh -8.2, Shn3 3UTR inh -11.7, LMP1 NFkB inh -0.7, TRPM1 prom inh 2.9, Jurkat NFkB inh -0.9 and Gli-Sufu block 9.4.
Screening CC(C)Oc1ccccc1C1CC(=O)Nc2cc3c(cc21)OCO3 (configuration not stated) returned 697 NFkB inh 7.1, Shn3 3UTR inh 68.7, LMP1 NFkB inh 5.6, TRPM1 prom inh 37.0, Jurkat NFkB inh 75.8*, Gli-Sufu block 54.4 and Jurkat NFkB conf 53.3*.
CN(Cc1cc(Cl)cc(Cl)c1)[C@H]1C[C@H]2c3[nH]c4ccccc4c3CCN2C(=O)[C@H]1CO was read as Shn3 3UTR inh -8.8 and LMP1 NFkB inh -8.3.
Screening Cc1c(C)c(C)c(C(=O)C2CCN(c3ccc([N+](=O)[O-])cn3)CC2)c(C)c1C returned 697 NFkB inh -5.8, Shn3 3UTR inh 11.6, LMP1 NFkB inh -13.5, TRPM1 prom inh 10.7, Jurkat NFkB inh 72.8*, Gli-Sufu block 12.4 and Jurkat NFkB conf 12.2.
For CC#CC(=O)N1CCC(n2nccc2NC(=O)c2ccc3c(c2)OCO3)CC1 the results were 697 NFkB inh 9.0, Shn3 3UTR inh -28.7, LMP1 NFkB inh 8.6, TRPM1 prom inh -25.0, Jurkat NFkB inh 74.0*, Gli-Sufu block 13.5 and Jurkat NFkB conf 35.9.
CCCCNC(=O)CCn1nc(-c2ccccc2)c2ccccc2c1=O was read as 697 NFkB inh -8.9, Shn3 3UTR inh 7.8, LMP1 NFkB inh 1.8, TRPM1 prom inh 6.0, Jurkat NFkB inh 8.1 and Gli-Sufu block 6.2.
Screening CC(=O)n1cc(N(C(=O)CCl)c2ccc(C)cc2)c2ccccc21 returned 697 NFkB inh 8.0, LMP1 NFkB inh -12.8, TRPM1 prom inh 73.5*, Jurkat NFkB inh 75.7*, Gli-Sufu block 3.5 and Jurkat NFkB conf -1.4.
For CN1CCN(c2ccc(NC(=O)c3ccc4ccccc4c3)cc2)CC1 the results were 697 NFkB inh -225.3, Shn3 3UTR inh 1.2, LMP1 NFkB inh 14.0, TRPM1 prom inh 11.8, Jurkat NFkB inh -155.3, Gli-Sufu block 16.4 and Jurkat NFkB conf -48.5.
CCCOc1ccc(/C=N/Nc2cc(N3CCOCC3)ncn2)c(O)c1 was read as 697 NFkB inh -70.9, Shn3 3UTR inh 90.2*, LMP1 NFkB inh 1.7, TRPM1 prom inh 23.9, Jurkat NFkB inh 55.0*, Gli-Sufu block 17.9 and Jurkat NFkB conf 75.5*.
O=C(/C=C/c1ccccc1)c1c[nH]c2ccccc12 was read as 697 NFkB inh -239.5, Shn3 3UTR inh -92.8, LMP1 NFkB inh -29.6, TRPM1 prom inh -73.0, Jurkat NFkB inh -192.3, Gli-Sufu block -78.9 and Jurkat NFkB conf -69.2.
For CC1=C(C#N)C(c2cn(-c3ccccc3)nc2-c2cccs2)C(C#N)=C(C)N1 the results were 697 NFkB inh -29.8, Shn3 3UTR inh 10.1, LMP1 NFkB inh 1.2, TRPM1 prom inh 14.4, Jurkat NFkB inh 53.5*, Gli-Sufu block 41.6 and Jurkat NFkB conf -7.9.
For CN(C)C(=O)c1ccc(-n2nc(C(F)(F)F)c3c2CCCC3)cc1 the results were 697 NFkB inh -1.8, Shn3 3UTR inh 22.4, LMP1 NFkB inh -0.6, TRPM1 prom inh -7.7, Jurkat NFkB inh 0.2 and Gli-Sufu block -9.2.
`COc1ccc(C(=O)N/C(=C\c2cn(C)c3ccccc23)C(=O)NCCN2CCOCC2)cc1OC` gave 697 NFkB inh -24.0, Shn3 3UTR inh -5.2, LMP1 NFkB inh 4.8, TRPM1 prom inh 5.7, Jurkat NFkB inh 7.7 and Gli-Sufu block 39.9.
Screening CC(C)=CCC[C@](C)(O)C1CC[C@]2(C)C1C(O)CC1[C@@]3(C)CCC(O)C(C)(C)C3C(O[C@@H]3OC(CO)C(O)C(O)C3O[C@@H]3OC(C)C(O)C(O)C3O)C[C@]12C (some centres not stated) returned 697 NFkB inh -8.3, Shn3 3UTR inh -21.1, LMP1 NFkB inh 6.3, TRPM1 prom inh 3.7, Jurkat NFkB inh -9.3 and Gli-Sufu block 4.3.
CN(C)C(=O)c1cc2cc(Br)ccc2s1 was read as 697 NFkB inh 7.7, Shn3 3UTR inh -18.5, LMP1 NFkB inh -1.7, TRPM1 prom inh 13.2, Jurkat NFkB inh 3.8 and Gli-Sufu block -0.5.
`O=C(c1ccccc1)c1nn(-c2ccccc2)c(=O)cc1C(F)(F)F` gave 697 NFkB inh -24.1, Shn3 3UTR inh -0.9, LMP1 NFkB inh -13.7, TRPM1 prom inh 12.9, Jurkat NFkB inh 6.5 and Gli-Sufu block 2.8.
Screening CC1CN/C(=C\C(=O)c2ccccc2)C(=O)N1 (configuration not stated) returned 697 NFkB inh -94.0, Shn3 3UTR inh -45.7, LMP1 NFkB inh -11.9, TRPM1 prom inh -57.1, Jurkat NFkB inh -89.5 and Gli-Sufu block -41.4.
Screening COc1ccccc1NC(=O)CN(Cc1ccccc1)S(C)(=O)=O returned 697 NFkB inh 7.5, Shn3 3UTR inh 8.9, LMP1 NFkB inh 1.3, TRPM1 prom inh 5.1, Jurkat NFkB inh 5.6 and Gli-Sufu block -13.7.
COc1cc2ccccc2cc1C(=O)NC1CCC(C)CC1 (configuration not stated) was read as 697 NFkB inh -59.2, Shn3 3UTR inh 56.5, LMP1 NFkB inh -37.8, TRPM1 prom inh -117.9, Jurkat NFkB inh 94.7*, Gli-Sufu block -60.8 and Jurkat NFkB conf -47.0.
For Oc1ccccc1-c1cc(-c2ccccc2)n[nH]1 the results were 697 NFkB inh -200.3, Shn3 3UTR inh -173.2, LMP1 NFkB inh -42.7, TRPM1 prom inh -52.9, Jurkat NFkB inh -181.3, Gli-Sufu block -1.2 and Jurkat NFkB conf -81.2.
`CCOc1ccc(-n2c(C)nc(O)c2N=Nc2ccccc2)cc1` gave 697 NFkB inh -4.2, Shn3 3UTR inh -12.5, LMP1 NFkB inh -8.3, TRPM1 prom inh 17.1, Jurkat NFkB inh 1.9 and Gli-Sufu block -1.1.

Screening data from PubChem.
